Reference: PubChem BioAssay AID1347069 (National Center for Advancing Translational Sciences (NCATS), 2019)
Out of some 44,000 compounds screened, fewer than 10 were called active. These entries were drawn from the full list. Unmarked numbers belong to inactive results. The call rests on the fitted dose curve; in most records, active means well fitted inhibition curve with a large enough effect; inconclusive means small, poorly fitted or top-dose-only effect; inactive means flat fitted curve, though single readings scatter.

What follows are compounds tested against Tumor susceptibility gene 101 protein (Homo sapiens) (UniProt Q99816) (assay: qHTS Validation Assay for Inhibitors of HIV-1 Budding by Blocking the Interaction of PTAP/TSG101: Sytravon Library Screen). Conditions: Fluorescence polarization, FITC-PTAP peptide/Tsg101, 20 min; series mostly up to 115 µM; activity change, negative = inhibition: at the top concentration.
From the text: Stages of the HIV-1 replication cycle, specifically virus assembly and release, provide underexploited targets for the development of novel antiviral inhibitors. The late stages of HIV-1 replication are mediated by the Gag precursor protein, Pr55Gag. Expression of Pr55Gag is both necessary and sufficient for the production of virus-like particles from Gag-expressing cells. The Gag protein hijacks key host proteins involved in endocytic machinery of the host cell to promote endosomal processing and viral budding. The budding process requires a direct interaction between a […] (PTAP) motif in the p6 domain of Gag and the cellular endosomal sorting protein known as Tsg101. In this way, the Gag PTAP motif promotes the host cells to recruit viral particles to the plasma membrane where the new viral particles are released, effectively turning the host cells into viral factories. A fluorescence polarization assay has been developed to quantitatively measure the PTAP-Tsg101 interaction which can be used to screen for inhibitors of this interaction. This assay was run against the NCGC Sytravon Library collection. NIH Molecular Libraries Probe Production Network [MLPCN] NIH Chemical Genomics Center [NCGC] Grant: R03 MH087464-01A1 PI Name: Dr. Eric Freed, NCI
Two uL of the Tsg101 binding domain in buffer (10 mM HEPES pH 7.5; 0.15 M NaCl, 0.01% Tween 20; 3 mM EDTA;0.1 mM TCEP) was dispensed into Greiner black MB 1536-well plates (final concentration 10 uM). Then, 23 nL of compounds or DMSO were delivered to each well using a pin tool. Finally, 2 uL of a FITC-labeled peptide containing the PTAP motif (1) in the same buffer was dispensed (50 nM final concentration) and the binding was allowed to proceed for 20 min. at r.t. Fluorescent polarization was determined using FITC excitation and polarized emission filters on a Perkin Elmer Envision. Assay cut-off (positive/negative criteria): Actives defined by CRC class, <25 µM; Efficacy <60% inhibition. The total fluorescent intensity from S and P channels will be used to flag fluorescent compounds.
Further: 0% is about no effect.

Tumor susceptibility gene 101 protein (Homo sapiens), sequence (Q99816 whole entry, looked up): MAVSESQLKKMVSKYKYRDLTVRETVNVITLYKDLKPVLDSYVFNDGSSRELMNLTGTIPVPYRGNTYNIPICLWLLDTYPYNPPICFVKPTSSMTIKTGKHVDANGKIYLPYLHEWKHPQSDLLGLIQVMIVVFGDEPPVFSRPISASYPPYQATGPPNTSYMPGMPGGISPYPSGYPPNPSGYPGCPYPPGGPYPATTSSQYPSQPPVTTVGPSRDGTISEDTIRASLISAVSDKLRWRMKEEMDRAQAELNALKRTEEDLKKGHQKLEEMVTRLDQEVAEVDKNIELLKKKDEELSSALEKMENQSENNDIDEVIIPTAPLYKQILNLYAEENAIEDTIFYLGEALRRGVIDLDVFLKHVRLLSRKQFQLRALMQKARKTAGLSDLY

Compound	activity change, negative = inhibition [%]
COc1cccc2c1cc1c(=O)n(CC(=O)N3CCN(c4ccccc4)CC3)nc(C)n12	0.0884
CCC(C(=O)Nc1cccc(Cl)c1C)n1nc(-c2ccc(C)cc2)ccc1=O (stereo not given)	-0.32
Cc1cc(C)c2sc(NC(=O)c3ccc(S(=O)(=O)N4CCCC4)cc3)nc2c1	4.94
CCOc1ccc(C2C(=O)N(C3CCCCC3)CC(=O)N2CCC2=CCCCC2)cc1OC (stereo not given)	-8.4
CC1CCc2noc(NC(=O)c3ccc([N+](=O)[O-])cc3)c2C1 (stereo not given)	12.5
CCCN(CCC)CCCNC(=O)Cn1cc2c(n1)-c1c(oc(C(=O)N3CCCC3)c1C)CC2	0.792
O=C(O)c1ccc(Nc2nc(-c3ccccc3)c3cc(Br)ccc3n2)cc1	-17.5
Cc1ccc(S(=O)(=O)c2nc(-c3cccs3)oc2N2CCCCC2)cc1	-7.31
Cc1ccc(Cl)cc1N1CCN(C(=O)c2cccn3c(=O)c4cc(Cl)ccc4nc23)CC1	1.96
CSc1ccc(C2c3c(oc4ccccc4c3=O)C(=O)N2CCCN2CCOCC2)cc1 (stereo not given)	-5.71
O=C(C1CCC(Cn2c(=O)c3sccc3n(Cc3ccccc3F)c2=O)CC1)N1CCCCC1 (stereo not given)	-6.37
Cc1cccc(CNS(=O)(=O)c2ccc(-c3cnc(C4CC4)o3)cc2)c1	-0.156
CC(C)c1ccc(OCC(=O)N(Cc2ccc(N(C)C)cc2)C2CCS(=O)(=O)C2)cc1 (stereo not given)	-7.04
CC(C)Cn1c(=O)c2ccccc2n2c(-c3cccc(Cl)c3)nnc12	2.06
Cc1ccc(NC(=O)c2ccc3[nH]c(C)cc(=O)c3c2)c(C)c1	-2.8
CCc1cc2c(-c3ccccc3)cc(=O)oc2c2c1OCN(Cc1ccc(C)cc1)C2	-3.39
CCCCN(C)CCCNC(=O)CN1N=C(c2ccc(OC)cc2)CCC1=O	1.5
COc1cccc(CNC(=O)CCc2nc(-c3ccc(C)cc3)no2)c1	0.0869
Cc1cc(OC(C)C(=O)Nc2sc3c(c2C(N)=O)CCCC3)ccc1Cl (stereo not given)	-0.431
CCc1cccc(C)c1NS(=O)(=O)c1ccc(-c2cc(C)no2)s1	0.67

Compound	activity change, negative = inhibition [%]
O=C(Nc1ccc2oc(-c3ccc(O)c(Br)c3)nc2c1)c1cc2ccccc2o1	-4.46
Cc1ccc(NC(=O)CN2C(=O)CC(C)Sc3ccccc32)c(C)c1 (stereo not given)	3.04
O=C(OCc1cc(=O)n2nc(C3CC3)sc2n1)c1ccccc1Cl	0.428
CCCCCCn1nnc2sc(-c3ccccc3)cc2c1=O	1.81
Cc1ccc2oc(=O)c3cnn(CC(=O)N4CCN(c5cccc(Cl)c5)CC4)c3c2c1	0.242
CCCCCn1c(CCCNC(=O)c2ccccc2OC)nc2ccccc21	-6.58
O=C(CSc1nc2ccccc2nc1Cc1ccccc1)N1CCCCC1	-0.453
CCOC(=O)c1ccc(NC(=O)CCS(=O)(=O)c2ccc3c(c2)oc(=O)n3C)cc1	4.41
CSc1cccc(NC(=O)CN2C(=O)CCc3cc(S(=O)(=O)N4CCCCC4)ccc32)c1	-4
Cc1nn(-c2ccc(N3CCCCC3)nn2)c(C)c1CCC(=O)NCc1ccccc1F	1.09
CSc1nn(Cc2cccc(C)c2)c(N)c1S(=O)(=O)c1ccccc1	5.53
CNC(=O)c1ccc(-c2nc(CN3CCc4ccccc43)c(C)o2)cc1	-3.21
Cn1c(=O)c2c(ncn2CC(=O)Nc2cccc(C(F)(F)F)c2)n(C)c1=O	-3.44
CCOc1ccc(NC(=O)c2cc(S(=O)(=O)N3CCCC3)c[nH]2)cc1	-8.6
Cc1cccc(N(C)C(=O)CS(=O)(=O)c2cccc3nsnc23)c1	-1.31
Cc1ccc(-n2nc(C)c3c(C)cc(=O)n(CC(=O)Nc4ccc(C(C)C)cc4)c32)cc1	-0.986
CC(C)(C)c1ccc(C(=O)N2CCC(c3nc(-c4ccc(S(=O)(=O)N5CCCC5)cc4)no3)CC2)cc1	-4.06
Cc1nc2ccc(S(=O)(=O)N(CC(=O)Nc3ccc(F)cc3)Cc3ccccc3)cc2s1	1.33
CCn1c(C)c(C)c2cc(C(=O)NCCc3cc(OC)ccc3OC)ccc21	0.404
CCc1nnc(SCc2nc(-c3cccc(C)c3)oc2C)c2cc3sc(C)cc3n12	0.355

Compound	activity change, negative = inhibition [%]
Cc1ccc2c(c1)c1c(c(=O)n(-c3ccccc3)c(=O)n1CC(=O)c1ccc(Cl)cc1)n2C	0.738
CC1CCCN(Cc2c(O)ccc3c(=O)c(Oc4ccc(C(C)(C)C)cc4)c(C(F)(F)F)oc23)C1 (stereo not given)	-0.105
Cc1ccc(C(=O)Nc2ccc(C(=O)O)cc2)cc1S(=O)(=O)Nc1ccccc1	-1.08
Cc1cccc(NC(=O)c2cc3c(C)nn(-c4ccccc4)c3s2)c1	-2.19
CCCCNC(=O)C1CCCN(c2nnc(C)c3c(C)n(-c4ccc(Cl)cc4)nc23)C1 (stereo not given)	-6.8
O=C(c1cccc(Br)c1)N1CCN(Cc2cc(=O)n3nc(-c4ccccc4)sc3n2)CC1	-0.0587
CCOC(=O)c1c(NC(=O)c2ccc(S(=O)(=O)N(CC)CC)cc2)sc2c1CCCCC2	-4.85
Cc1c(Cl)cccc1-c1ccc(CNCCCSc2nnnn2C)o1	0.191
CCc1cc2c(cc3c(=O)n(CC(=O)N4CCN(c5cc(Cl)ccc5C)CC4)ncn32)s1	-5.09
COc1ccccc1C(=O)Nc1c(C(=O)N(C)Cc2ccccc2)sc2nc(C)c(Cl)c(C)c12	-1.59
Cc1csc2nc(COC(=O)c3ccccc3NC(=O)c3ccccc3Cl)cc(=O)n12	-4.86
O=C(COCc1cc(-c2ccc3c(c2)OCO3)on1)N1CCN(c2cccc(Cl)c2)CC1	1.37
COc1cccc(C(=O)NCC(=O)OCc2cc(=O)n3ccsc3n2)c1	1.45
COc1ccc(-c2cc(-c3ccccc3)nc3c2COc2ccc(Cl)cc2-3)cc1	-2.13
CCCCn1c(=O)c2oc3ccccc3c2n(CC(=O)Nc2ccccc2OC)c1=O	3.66
COc1ccc(-c2cn3c(C)c(C(=O)Nc4cc(C)cc(C)c4)sc3n2)cc1	2.11
COc1ccc(-n2c(SCC(=O)Nc3ccc(Cl)c(C)c3)nc3n[nH]c(C)c3c2=N)cc1	-0.559
COC(=O)c1ccc(NC(=O)c2cnn(-c3ccc(Cl)cc3)c2C2CCN(C(=O)OC(C)(C)C)CC2)cc1	-0.729
CCOC(=O)C1CCN(c2nc3c(S(=O)(=O)c4ccc(CC)cc4)nnn3c3ccc(Cl)cc23)CC1	3.23
COc1ccc(CNC(=O)CS(=O)Cc2nc(-c3cccc(C)c3)oc2C)cc1 (stereo not given)	0.25
